Assay outcomes (PubChem BioAssay)
TRPV1 ag = activates the human vanilloid receptor TRPV1 | AID 540275 | TRPV1-expressing cells, Fluo-8 calcium influx, agonist mode | activation, % at 8.33 µM | Q8NER1 | hit rate 0.19% among 320,000; in the data active = activation above about 80%; inconclusive = between about 30% and that limit
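TRPV1-expressing cells were cultured overnight at 35.5C and loaded with Fluo-8 calcium dye for 40 to 90 min at room temperature. After a 10 s baseline, compound was added and calcium influx was read kinetically for 3 min (ex 480/em 520 nm).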
TRPV1 PAM = potentiators of human vanilloid receptor 1 (TRPV1). Q8NER1. TRPV1-expressing cells, Fluo-8 calcium influx, capsaicin EC20 potentiation. potentiation, % at 8.33 µM. hit rate 0.02% among 320,000. AID 540277; in the data active = potentiation above about 80%; inconclusive = between about 30% and that limit
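Fluo-8 calcium influx in TRPV1-expressing cells, kinetic read (ex 480/em 520 nm). Compound added and read 3 min for agonist activity, followed by capsaicin at EC20 final and 2 min further read for enhancement.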
KCNH2 3.1 block = inhibitors of human KCNH2 3.1 potassium channel isoform. U2OS KCNH2 3.1, thallium flux FluxOr; active compounds read low. activity change, % (tested at about 1.8 µM). hit rate 0.95% among 340,000;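 active = maximum activity change below -70%; inconclusive = maximum activity change from -70% to -50%; inactive = maximum activity change above -50%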;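 note: thallium influx rate constant from kinetic fluorescence after stimulation buffer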
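Virally transduced U2OS (3.1 isoform, 4 h infection in dark at RT) → overnight 37 C → FluxOr + Red40 in HBSS/HEPES, 45 min → stimulation buffer, 2 min kinetic read → rate constant vs DMSO controls.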
KCNH2 WT inh = inhibitors of human wildtype KCNH2 potassium channel. Q12809. U2OS, BacMam KCNH2, thallium flux FluxOr; active compounds read low. activity change, % at 1.84 µM. hit rate 0.37% among 340,000. AID 720551;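 active = maximum activity change below -70%; inconclusive = maximum activity change between -70% and -50%; inactive = maximum activity change above -50%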
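U2OS cells were transduced with wild-type KCNH2 virus (2.03 x 10^8 / mL) for 4 h at room temperature, then cultured overnight at 37 C. Thallium flux was read with FluxOr dye. Rate constants were normalized to DMSO controls.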
Of the large screens only hits and unclear results are named; the others gave an inactive call. The list is not random: actives were taken first. Their share in the collection is about 1.2%.

CSc1ncccc1C(=O)NC1CCN(Cc2ccccc2)CC1	none
O=C(Nc1ccc(N2CCN(C(=O)c3ccc(Cl)cc3)CC2)cc1)c1cccs1	KCNH2 3.1 block -74
Cc1noc(C)c1CSc1nc2sc3c(c2c(=O)n1C)CCCC3	KCNH2 3.1 block -102
COc1ccc(CN(C)C(=O)Cn2cc(C)c(=O)[nH]c2=O)cc1OC	none (no result: TRPV1 ag, TRPV1 PAM)
COc1ccc(NC(=O)Cc2ccc(C)c(C)c2)cc1S(=O)(=O)N1CCCCC1	none (no result: TRPV1 ag, TRPV1 PAM, KCNH2 3.1 block)
CCCCc1ccc(N/C(N)=N/c2nc(C)cc(C)n2)cc1	none
CCOC(=O)c1c(C)[nH]c(C(=O)N/N=C\c2ccccc2O)c1C	none
CC(C)(C)c1ccc(/C=N/NC(=O)c2ccccn2)cc1	TRPV1 ag 83
COc1cccc(CC2(CO)CCCN(Cc3ccc(OC)c(C)c3OC)C2)c1 (stereo not drawn)	KCNH2 3.1 block -112.7, KCNH2 WT inh -79.2
CC(=O)/C=N/Nc1ccccc1	none
Clc1ccc(CN2C3=NCCN3c3ccccc32)cc1Cl	KCNH2 3.1 block -75.2
c1ccc(Nc2c3c(nc4ccccc24)CCC3)cc1	TRPV1 ag inconclusive
CCOC(=O)c1c(C)c[nH]c1C	KCNH2 3.1 block -85
O=C(Nc1ccc(C(F)(F)F)cn1)Nc1cccs1	none
OC(CNC1CCCC1)COc1ccc(-c2ccccc2)cc1 (stereo not drawn)	KCNH2 3.1 block -71
CN(C)c1ccc(/C=C/C(=O)c2ccc(O)cc2)cc1	KCNH2 WT inh inconclusive (no result: TRPV1 ag, TRPV1 PAM)
c1ccc(C[C@H]2CN=C(Nc3ccccc3)N2CCC2CCCC2)cc1	KCNH2 3.1 block -94.1
Cc1ccc(S(=O)(=O)N2CCN(CC(=O)N/N=C\C(Cl)=C\c3ccccc3)CC2)cc1	KCNH2 3.1 block -197, KCNH2 WT inh -130
CCC(=O)N(C)/C=C1\Sc2ccccc2C1=O	TRPV1 PAM inconclusive, KCNH2 WT inh -102
CC(=O)Nc1cccc(NC(=O)C(=O)c2cn(CC(=O)N3CCCC3)c3ccccc23)c1	none (no result: TRPV1 ag, TRPV1 PAM)
COc1ccc(C(=O)Oc2cc3c4c(c2)C(C)=CC(C)(C)N4C(=O)C3=O)cc1OC	KCNH2 3.1 block -72
CN(CC(=O)Nc1ccc(F)cc1)CC(=O)N(C)C1(C#N)CCCCC1	KCNH2 3.1 block -115
C#CCOCCOCCOCCNc1nc(N2CCN(C(=O)Cn3cc(CC(C)O)nn3)CC2)nc(N2CCN(C(=O)[C@H](C)n3cc(CCCN=C(N)N)nn3)CC2)n1 (stereo partly drawn)	KCNH2 3.1 block -147
O=[N+]([O-])c1ccc(OCC(O)CN(C2CCCCC2)C2CCCCC2)cc1 (stereo not drawn)	KCNH2 3.1 block -106, KCNH2 WT inh -70
Cc1cccc(Cc2nnc(CCC(=O)N(C)Cc3ccncc3C)o2)c1	none
COCCN(C(=O)c1ccc2c(c1)S(=O)(=O)N=C1CCCCCN12)c1c(N)n(CC(C)C)c(=O)[nH]c1=O	none (no result: TRPV1 ag, TRPV1 PAM)
COc1cccc(CC2(CO)CCCN(Cc3cn[nH]c3-c3ccc(F)cc3)C2)c1 (stereo not drawn)	none
CC(C)(C)NC(=O)NC(=O)CN1CCCc2ccccc21	KCNH2 3.1 block -88
CCN(Cc1ccccc1)S(=O)(=O)c1ccc(C(=O)N(CCCN(C)C)c2nc3c(C)c(C)ccc3s2)cc1	none
N=c1n(CC(=O)c2ccc([N+](=O)[O-])cc2)c2ccccc2n1Cc1ccccc1	KCNH2 3.1 block -75
COCCCNC(=O)c1cc(S(=O)(=O)N2CCC3(CC2)OCCO3)ccc1F	none (no result: TRPV1 ag, TRPV1 PAM)
COC(=O)c1c(NC(=O)CCCC(=O)O)sc(C)c1C	KCNH2 3.1 block -83
CN(c1ccccc1)S(=O)(=O)c1cccc(NC(=O)c2ccc(=O)[nH]n2)c1	none (no result: TRPV1 ag, TRPV1 PAM)
OC1(c2ccc(Cl)cc2)CCN(Cc2cn[nH]c2-c2ccc(F)cc2)CC1	KCNH2 3.1 block -87.6
COc1ccc(Nc2ncnc3ccc(C)cc23)cc1	TRPV1 ag 81
O=C(CCC(=O)N1CCOc2ccc(Cl)cc21)NCCCN1CCC(Cc2ccccc2)CC1	KCNH2 3.1 block -80
Cc1ccc(Cl)cc1NC(=O)C(NS(=O)(=O)c1cccs1)c1ccccc1 (stereo not drawn)	KCNH2 WT inh -119
CCN(CC)c1ccc(S(=O)(=O)N2CCOCC2)cc1NC(=O)CSc1nncs1	KCNH2 3.1 block -187, KCNH2 WT inh -215
O=S1(=O)N[C@@H](c2ccccc2)COc2cc(Br)ccc21	none (no result: TRPV1 ag, TRPV1 PAM)
Cc1nnsc1C(=O)NC1CCCc2c1cnn2-c1ccc(C(C)(C)C)cc1 (stereo not drawn)	TRPV1 ag 85
